Assay results published in PubChem BioAssay AID2615 (Southern Research Specialized Biocontainment Screening …, 2010).
The source made the active and inactive calls. The rule behind the calls is not given here.

Assay: antiviral efficacy and BSC cell toxicity – BSC cells, SV40 T antigen inhibitor project, confirmation (AID 2615)
Settings: BSC cells SV40 infection, CPE inhibition; viability, at 100 µM, stronger effect = lower value

## COc1ccc(CC2NCCc3cc(OC)c(OC)cc32)cc1OC (configuration not stated)
  outcome: inactive
  viability: 201%
